Measured values as given in ChEMBL document CHEMBL1157539, “Thousands of chemical starting points for antimalarial lead identification” (Nature, 2010).

Assays:
Type in all cases: functional
Plasmodium falciparum [1] = assay: GSK_TCMDC: Inhibition of Plasmodium falciparum 3D7 in whole red blood cells, using parasite LDH activity as an index of growth. Test compounds present at 2uM
Plasmodium falciparum [2] = assay: GSK_TCMDC: Inhibition of Plasmodium falciparum Dd2 in whole red blood cells, using parasite LDH activity as an index of growth. Test compounds present at 2uM
HepG2 = assay: GSK_TCMDC: Percent inhibition of human HepG2 cell line. Test compounds present at 10uM.

| SMILES | Inhibition (Plasmodium falciparum [1]) | Inhibition (Plasmodium falciparum [2]) | Inhibition (HepG2) |
| --- | --- | --- | --- |
| CC(C)c1ccc(-c2nc3cc(Cl)cnc3[nH]2)cc1 | 87% | 77% | 3% |
| O=C(c1ccccc1)N1COCC(CCN2CCC(N3CCCC3)CC2)(c2ccc(Cl)c(Cl)c2)C1 (configuration not stated) | 83% | 9% | 18% |
| FC(F)(F)c1ccc2[nH]c(-c3ccc(-c4cccc(CNCC5CCCO5)c4)cc3)nc2c1.O=C(O)C(F)(F)F (configuration not stated) | 100% | 100% | 36% |
| COc1ccc2nccc(N/N=C/c3ccc([N+](=O)[O-])cc3)c2c1 | 100% | 68% | 9% |
| O=C(Nc1ccc(Cl)cc1)Nc1nc2cc([N+](=O)[O-])ccc2[nH]1 | 100% | 6% | 0% |
| Cc1cc(=NN=Cc2ccc(F)cc2)c2ccc(C(F)(F)F)cc2[nH]1 | 95% | 24% | 4% |
| Cc1cc(OCCCNc2nc(NCCc3ccc(O)cc3)nc(N3CCNCC3)n2)c(Cl)c(C)c1Cl.O=C(O)C(F)(F)F | 99% | 8% | 54% |
| COc1cc(NCC(CN)Cc2ccc3c(c2)OCO3)nc2ccccc12.Cl (configuration not stated) | 94% | 6% | 41% |
| CCCCCN1CCC(NC(=O)c2ccc(C(=O)Nc3ccc(C(C)C)cc3)cc2)C1.O=C(O)C(F)(F)F (configuration not stated) | 95% | 17% | 38% |
| N=C(N)NC(=O)Nc1cc(F)c(Cl)c(Br)c1 | 100% | 50% | 0% |
| COc1ccc2c(c1)CCN(CCN1CCC(CNC(=O)c3ccc(-c4ccc(C#N)cc4)cc3)CC1)C2 | 100% | 51% | 40% |
| COc1ccc(CN2CCC(N3CC(c4ccccc4)(c4ccccc4)OCC3=O)C2)c(O)c1.O=C(O)C(F)(F)F (configuration not stated) | 96% | 27% | 10% |
| FC(F)(F)c1cccc(CCNc2nccc(NCc3ccccc3Cl)n2)c1 | 89% | 38% | 31% |
| CC(C)(C)C(Cn1ccnc1)NCc1c[nH]nc1-c1ccc(-c2ccccc2)cc1 (configuration not stated) | 98% | 69% | 15% |
| Clc1cc(Nc2ccnc3ccc(Br)cc23)ccc1Oc1ccc2ccccc2c1Cl | 100% | 93% | 5% |
| CCn1ncc2c(NC3CCOCC3)c(CNC(=O)c3ccnn3C)c(C)nc21 | 98% | 98% | 0% |
| CCNc1cc(C(=O)N[C@@H](Cc2ccccc2)[C@H](O)CNC2CC3CCC2C3)cc(N2CCCCS2(=O)=O)c1.Cl (some centres not stated) | 99% | 73% | 0% |
| CNC(=O)Cc1ccc(C(=O)Nc2cccc(-c3csc(-c4nc5ccccc5[nH]4)c3)c2)cc1 | 95% | 69% | 36% |
| COc1ccc2nccc([C@@H](O)CN3CCC(NC(=O)c4[nH]c5ccccc5c4-c4ccccc4)CC3)c2c1 | 96% | 68% | 18% |
| CCCCNc1cc(NCCCC)c2c(n1)[nH]c1ccccc12 | 100% | 94% | 13% |
| COc1cccc(-c2cnc(N)c(-c3nc4ccc(C(F)(F)F)cc4[nH]3)c2)c1.Cl | 99% | 30% | 5% |
| O=C(O)C(F)(F)F.O=S(=O)(Nc1ccc(-c2ccc(CN3CCCC3)cc2)cc1)c1cccc2cccnc12 | 91% | 10% | 37% |
| COc1ccc2nc(N)nc(C)c2c1 | 90% | 1% | 5% |
| COc1ccc(-c2ccc(NC(=O)c3ccc(C#N)cc3)cc2)cc1CN1CCN(C)CC1.O=C(O)C(F)(F)F | 93% | 49% | 21% |
| Cc1ncccc1C(=O)Nc1cccc(-c2cccc(-c3nc4cccc(C)c4[nH]3)c2)c1 | 93% | 69% | 6% |
| CC(C)COc1ccc(Cl)cc1Cc1nc(-c2nc3ccc(CN4CCCCC4)cc3[nH]2)co1.Cl | 100% | 70% | 49% |
| CSc1ccc(CN2CCC(NC(=O)c3ccc(-c4ccc(N(C)C)cc4)s3)CC2)cc1.O=C(O)C(F)(F)F | 86% | 26% | 30% |
| COc1ccc(CCNC(=O)c2cc3c(=O)n4cccc(C)c4nc3n(C)c2=N)cc1 | 99% | 99% | 22% |
| Cc1nc2ccc(Nc3nccc(-c4c(-c5cccc(NC(=O)c6c(F)cccc6F)c5)nn5ccccc45)n3)cc2nc1C | 91% | 45% | 55% |
